From PubChem BioAssay AID2242 (National Center for Advancing Translational Sciences (NCATS), 2010)
In all, about 200,000 compounds went through this assay and about 720 (0.36%) were called active. About 8% were inconclusive and are not listed. Calls come from the whole dose curve; as a rule, active = well fitted activation curve with a large enough effect; inconclusive = small, poorly fitted or top-dose-only effect, or effect the other way, or another doubt; inactive = flat fitted curve, though single readings scatter. This is one part of the list.

These molecules were tested against Lysosomal alpha-glucosidase (Homo sapiens) (UniProt P10253) (assay: qHTS Assay for Activators of Human alpha-Glucosidase as a Potential Chaperone Treatment of Pompe Disease). Settings: purified enzyme, 4-MU-alpha-glucoside fluorescence, 20 min; series mostly up to 76.9 µM.
Outline: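 Compounds titrated up to 77 uM against 4 nM enzyme and 400 uM methylumbelliferyl substrate at room temperature, 20 min, pH 5.0. Basic stop, then 4-methylumbelliferone fluorescence (365/440 nm) normalized to no-enzyme and enzyme controls; Hill-equation AC50.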
Note: nearly all actives have a fitted effect of over 80% in size.
Potency is the fitted concentration of half-maximal effect.

SMILES	Potency
CCOc1ccccc1N=c1oc2cc(O)ccc2cc1C(=O)NCC1CCCO1 (centres undefined)	31.6 µM (active)
CSc1nnc(-c2cc3c(s2)-c2ccccc2CC3)o1	35.5 µM (active)
CCCCc1cc(=O)oc2c(CN3CCCC3)c(O)ccc12	31.6 µM (active)
CCOC(=O)c1cnc2sc3c(n2c1=O)CCCC3	39.8 µM (active)
CCOC(=O)c1sc(-c2ccc(OC)cc2)cc1NC(C)=O	28.2 µM (active)
N#Cc1c(-c2ccco2)cc(-c2cccnc2)nc1N	28.2 µM (active)
Cc1cc(NC(C)C)n2c(nc3ccccc32)c1C#N	35.5 µM (active)
CCN(CC)Cc1c(O)ccc2c(C)c(CC(=O)OC)c(=O)oc12	35.5 µM (active)
Nc1cccc2nc3ccccc3cc12	28.2 µM (active)
N#Cc1c(-c2ccco2)cc(-c2ccccn2)nc1N	28.2 µM (active)
CCN(CC)c1cc(C)c2cc(NC(=O)CNC(C)=O)ccc2n1	35.5 µM (active)
COc1cccc(C2C(C#N)=C(C)NC3=C2C(=O)CC(C)(C)C3)c1 (centres undefined)	39.8 µM (active)
CCOC(=O)C1CCN(C(=O)c2cc3c(=O)n4ccccc4nc3n2C)CC1	39.8 µM (active)
Cc1ccc(S(=O)(=O)NC(CC(C)C)C(=O)Oc2ccc3c4c(c(=O)oc3c2)CCC4)cc1 (centres undefined)	35.5 µM (active)
CC1=C(C#N)C(c2cccnc2)C2=C(CCCC2=O)N1 (centres undefined)	25.1 µM (active)
COc1ccccc1N=c1oc2cc(O)ccc2cc1C(N)=O	28.2 µM (active)
CNc1oc(/C=C/c2ccccc2)nc1C#N	35.5 µM (active)
COCCNc1cc(C)nc2c3c(C)cc(C)nc3nn12	35.5 µM (active)
Clc1ccc(/C=C/c2nc3ccccc3[nH]2)c(Cl)c1	35.5 µM (active)
CSc1nnc(-c2cccn(Cc3ccccc3)c2=O)o1	35.5 µM (active)
COc1ccc(/C=C/c2nnc(NC(=O)COc3cccc(C)c3)s2)cc1	31.6 µM (active)
N#Cc1c(C(F)(F)F)cc(-c2ccccc2)[nH]c1=O	35.5 µM (active)
CCSc1nnc(-c2cc3c(s2)-c2ccccc2CC3)o1	31.6 µM (active)
CCCS(=O)(=O)n1nc(-c2ccc(Br)cc2)cc1N	39.8 µM (active)
CCCCn1nc(C(=O)Oc2ccc3c(C)cc(=O)oc3c2)c2ccccc2c1=O	35.5 µM (active)
Cc1cc(C)c2c(n1)nn1c(NCCOCCO)cc(C)nc21	35.5 µM (active)
Cn1c(-c2cc3ccc(OC(=O)C(C)(C)C)cc3oc2=O)nc2ccccc21	39.8 µM (active)
CCCn1c(=N)c(C(=O)NC2CCCC2)cc2c(=O)n3cccc(C)c3nc21	28.2 µM (active)
CCCCN(CC)CCCNC(=O)c1cc2cc3ccc(OC)cc3nc2o1	31.6 µM (active)
